Screening data as filed in PubChem BioAssay.
Compounds with a hit are over-represented: about 2.9% of the library has one in this group of screens.
KDM5B inh = Primary screen for KDM5B Histone Demethylases FDH-coupled qHTS. AID 1347165, 2019. KDM5B demethylase, FDH-coupled NADH fluorescence (FDH is formaldehyde dehydrogenase). 220,000 compounds, 2.6% hits. Potency, µM (doses to about 57.7 µM), usual class: inhibitors. Lysine-specific demethylase 5B (Homo sapiens), Q9UGL1; further: potency means the concentration at half of the fitted maximal effect; 0% is about no effect; nearly all actives have a fitted effect of over 70% in size
Target sequence (Q9UGL1 whole entry, looked up): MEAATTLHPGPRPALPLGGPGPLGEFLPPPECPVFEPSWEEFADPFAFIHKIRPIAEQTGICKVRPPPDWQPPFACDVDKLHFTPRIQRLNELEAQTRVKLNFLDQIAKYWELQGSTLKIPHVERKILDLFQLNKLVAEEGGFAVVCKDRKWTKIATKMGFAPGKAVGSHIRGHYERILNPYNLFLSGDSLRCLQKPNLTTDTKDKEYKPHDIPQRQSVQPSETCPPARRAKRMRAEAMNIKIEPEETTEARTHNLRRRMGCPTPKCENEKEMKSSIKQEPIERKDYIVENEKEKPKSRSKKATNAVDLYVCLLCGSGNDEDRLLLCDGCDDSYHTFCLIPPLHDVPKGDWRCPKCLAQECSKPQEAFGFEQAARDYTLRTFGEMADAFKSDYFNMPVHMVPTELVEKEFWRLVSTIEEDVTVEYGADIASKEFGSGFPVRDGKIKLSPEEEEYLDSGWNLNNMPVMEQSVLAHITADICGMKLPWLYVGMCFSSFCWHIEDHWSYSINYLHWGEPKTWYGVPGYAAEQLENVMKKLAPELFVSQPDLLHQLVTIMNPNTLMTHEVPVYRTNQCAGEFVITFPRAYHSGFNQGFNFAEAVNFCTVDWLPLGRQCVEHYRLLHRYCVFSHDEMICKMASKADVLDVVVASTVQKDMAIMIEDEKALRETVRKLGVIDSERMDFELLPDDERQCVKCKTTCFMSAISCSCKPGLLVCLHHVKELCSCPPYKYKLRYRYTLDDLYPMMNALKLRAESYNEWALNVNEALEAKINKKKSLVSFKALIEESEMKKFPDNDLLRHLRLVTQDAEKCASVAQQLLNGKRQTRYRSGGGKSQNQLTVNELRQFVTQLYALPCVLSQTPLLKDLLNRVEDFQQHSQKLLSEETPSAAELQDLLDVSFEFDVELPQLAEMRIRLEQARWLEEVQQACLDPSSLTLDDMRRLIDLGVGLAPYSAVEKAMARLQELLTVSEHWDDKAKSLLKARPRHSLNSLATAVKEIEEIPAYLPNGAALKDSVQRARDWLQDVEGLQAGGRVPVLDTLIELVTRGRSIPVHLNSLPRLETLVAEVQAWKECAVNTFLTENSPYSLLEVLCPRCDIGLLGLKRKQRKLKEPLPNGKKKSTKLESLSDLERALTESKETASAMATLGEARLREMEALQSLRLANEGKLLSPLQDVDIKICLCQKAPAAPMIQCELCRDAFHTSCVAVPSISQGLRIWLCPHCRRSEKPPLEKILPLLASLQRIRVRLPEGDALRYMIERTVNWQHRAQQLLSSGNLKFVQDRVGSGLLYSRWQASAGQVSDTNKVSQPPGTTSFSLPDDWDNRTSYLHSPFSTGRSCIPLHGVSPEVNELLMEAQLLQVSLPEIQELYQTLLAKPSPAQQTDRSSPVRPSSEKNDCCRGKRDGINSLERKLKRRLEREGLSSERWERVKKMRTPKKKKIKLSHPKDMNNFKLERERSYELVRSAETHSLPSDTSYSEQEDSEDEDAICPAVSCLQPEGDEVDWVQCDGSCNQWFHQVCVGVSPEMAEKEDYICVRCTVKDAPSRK
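KDM5BΔAP (200 nM final) in 50 mM HEPES pH 7.5, 0.01% Tween-20 was preincubated 10 min at RT with compound over a concentration range. Substrate mix (H3K4me3 12.5 µM, α-KG 25 µM, Fe²⁺, ascorbate, NAD⁺, FDH) was added, and NADH fluorescence change over 30 min gave dose-response curves.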
IP6K1 inhibitor = Primary qHTS assay for small molecule inhibitors of Inositol hexaphosphate kinase 1 (IP6K1); activity change, % (series mostly up to about 58 µM); Inositol hexakisphosphate kinase 1 (Homo sapiens), Q92551; 140,000 compounds, 0.81% hits; AID 1645851, 2021; IP6K1 kinase, ADP-Glo luminescence, 2 h; hits give low values; in the data active means activity change below about -25%; further: on the % scale 0 is the no-effect control and ±100 the full control effect
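ADP-Glo luminescence measures ADP made by human IP6K1 during a 2 h RT reaction with ATP/IP6 (mix at 1.3 mM/130 uM); top library doses 57.5 and 19.1 uM final.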
SNCA expr inh = Primary qHTS assay for inhibitors of alpha-synuclein gene (SNCA) expression; HEK-293 SNCA-luciferase knock-in, luminescence, 24 h; Potency, µM (highest dose often 57.2 µM), inactives show at the top dose activity change, negative = inhibition, hits mostly inhibitors; 140,000 compounds, 0.17% hits; AID 1671194, 2021;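 further: potency means the concentration at half of the fitted maximal effect; plate controls were DMSO cells for no effect and cell-free wells for full effect; nearly all actives have a fitted effect of over 45% in size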
SNCA viab count = GF-AFC viability counterscreen for inhibitors of alpha-synuclein gene (SNCA) expression; Potency, µM (doses to about 57.1 µM), for the others: top-dose activity change, negative = cytotoxicity, hits mostly cytotoxic; 150,000 compounds, 0.12% hits; AID 1671193, 2021; HEK-293-SNCA-luc viability, GF-AFC fluorescence, 24 h;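 further: potency means the concentration at half of the fitted maximal effect; 0% = DMSO-treated cells and -100% = medium-only wells without cells; nearly all actives have a fitted effect of over 30% in size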
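Cytotoxicity counterscreen: after 24 h compound treatment of genome-edited SNCA-luciferase HEK-293 cells, live-cell protease substrate GF-AFC read by fluorescence after 30 min; activity scaled between DMSO (0%) and medium-only (-100%), curves Hill-fitted.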
The depositor's hits bear a star; i = inactive; u = inconclusive; x = no result shown; ! = a repeat was not active; [ ] = remark or other dose. Unless noted, the call rests on the fitted dose curve; in most records, active means well fitted curve in the direction sought with a large enough effect; inconclusive means small, poorly fitted or top-dose-only effect, or another doubt; inactive means no such curve, though single readings can be large; an effect the other way counts as inactive or inconclusive.

SMILES	KDM5B inh	IP6K1 inhibitor	SNCA expr inh	SNCA viab count
CN(C)C(=O)c1ccc2c(c1)N(C)C(CC(=O)NC(C)(C)c1ccccc1)CO2 (stereo not drawn)	i	8.8	u	3.4%
CCc1ccc(C2c3c(-c4ccccc4)n[nH]c3C(=O)N2c2ccc(C(=O)O)cc2)cc1 (stereo not drawn)	i	0.8	u	-23.5%
Cn1cc(-c2cnc(Nc3ccncc3)c3c2CCO3)cn1	35.5µM*	-7.5	8.5%[87.6 µM]	2.3%[87.6 µM]
Cc1ccc(C(=O)NCc2nnc3cc(-c4nc(C5CC5)no4)ccn23)cc1C	28.2µM*	13.4	u	-10.9%
CCCNc1cc(N2CCC(CCC(=O)Nc3cccc(C)c3)CC2)ncn1	i	-0.8	2µM*	-2.0%
COCCNc1ncc(-c2ccc(F)cc2)c2c1OCC2	31.6µM*	-1.3	134.8%[87.6 µM]	-4.6%[87.6 µM]
Clc1ccc(-c2nnc([C@H]3CCN(C4CCCCC4)C3)o2)cc1	25.1µM*	-1.8	19.5%[87.6 µM]	-11.6%[87.6 µM]
COCCNc1nc2c([S+](=O)([O-])c3ccc(OC)cc3)nnn2c2ccccc12	u	3.3	6.3%	1.7%
O=C(c1cc(CN2CCOCC2)on1)N1CCc2c(nc3cc(-c4ccccc4)[nH]n3c2=O)C1	28.2µM*	0.0	-0.9%	-1.3%
COc1ccc(C2(C(=O)N[C@H]3COC[C@H]3Cc3cc(C)no3)CCCC2)cc1	i	0.8	10.1%	-0.7%
O=C(c1cc(-c2ccc(F)cc2)nc2ccccc12)N1CCC(c2nc(C3CCOCC3)no2)C1 (stereo not drawn)	28.2µM*	3.9	47.6%	-23.3%
CCOCC1(C)COc2ccc(C(=O)NCc3cc(OC)cc(OC)c3)cc2N1 (stereo not drawn)	31.6µM*	1.9	-11.7%[87.6 µM]	3.5%[87.6 µM]
O=c1cc(-c2ccccn2)oc2c(NC3CCOCC3)nccc12	31.6µM*	-19.1	-11.1%[87.6 µM]	-1.1%[87.6 µM]
COc1ccc(-c2nccn3cc(C(=O)NCc4ccc(OC)c(OC)c4)nc23)cc1	u	22.1	u	-15.4%
COc1ccccc1/C=C(\C)C(=O)c1c(C)cc(C)[nH]c1=O	i	x	x	x
CN1CC2(CCCN(CC3CC3)C2)c2cc(C(=O)NCCc3ccccc3)ccc21 (stereo not drawn)	35.5µM*	2.9	9.2%[87.6 µM]	-12.4%[87.6 µM]
CN(Cc1nccs1)c1ccc(-c2nc(-c3ccccc3F)no2)cn1	22.4µM*	-2.3	23.8%	-2.9%
O=C(CN1CCC2(CC1)OCCO2)Nc1cccc(F)c1	i	x	x	x
O=C(NCCc1ccc(Cl)cc1)c1nc(-c2ccsc2)c2ccccn12	22.4µM*	13.8	14.1%	3.9%
CCCCN(C)C(=O)Cn1nc(C)c2sc(-c3ccccc3)nc2c1=O	28.2µM*	9.3	-22.3%	-20.8%
Cc1ccccc1NC(=O)Cc1c[nH]c2ncc(-c3cnn(C)c3)cc12	u	2.5	57.7%[87.6 µM]	4.4%[87.6 µM]
Cc1cc(-c2cnc(Nc3ccc(F)cc3)c3c2CCO3)ccn1	12.6µM*	-17.3	51.6%[87.6 µM]	-10.2%[87.6 µM]
COCc1nc2nccc(-c3ccc4c(c3)CC(C)O4)n2n1 (stereo not drawn)	28.2µM*	-13.2	-2.6%	-6.7%
C[S+](=O)([O-])c1ccc(-c2nc(C(=O)NCc3ccc(F)cc3)n3ccccc23)cc1	89.1µM*	-15.9	-15.0%	2.4%
CN1CCC(C(=O)c2ccccc2)C1=O (stereo not drawn)	i	x	x	x
SMILES	KDM5B inh	IP6K1 inhibitor	SNCA expr inh	SNCA viab count
CCCNc1cc(N2CCC(CCC(=O)N3CCN(c4ccc(F)cc4)CC3)CC2)ncn1	i	3.4	u	-28.4%
Cc1ccc(C)c(-c2cc3c(=O)n(CCNC(=O)c4ccc(N(C)C)cc4)ccn3n2)c1	35.5µM*	-6.3	u	0.7%
COc1ccccc1C(=O)N[C@@H]1CN(Cc2ccncc2)C[C@H]1CN(C)C	22.4µM*	25.8	-9.4%	-15.2%
COC(=O)c1cccc(NC(=O)NCc2c(-n3cccc3)sc3c2CCN(C)C3)c1	i	x	x	x
CCOc1cc(=O)n2c(c1C(=O)NCCCN1CCCc3ccccc31)CCCCC2	11.2µM*	0.2	-16.9%	10.4%
O=C(O)CCNc1c(-c2ccc(F)cc2)nc2cnccn12	28.2µM*	6.2	8.9%	27.5%
Cc1cccc(NC(=O)CCc2ncc(-c3ccc(F)cc3F)o2)c1	i	x	x	x
CC(C)c1cc(C(=O)N2CCN(c3ncccc3C#N)CC2)n(C)n1	31.6µM*	19.7	-3.4%	-3.2%
CS(=O)(=O)NC[C@H]1O[C@@H](CC(=O)N2CCN(c3ccccn3)CC2)[C@H](O)[C@@H]1O	35.5µM*	8.6	31.4%[87.6 µM]	2.0%[87.6 µM]
Cc1ccc(-c2cc3c(=O)n(CCNC(=O)c4ccc(Cl)cc4)ccn3n2)cc1C	14.1µM*	-3.8	16.5%	-11.8%
Cc1ccc(S(=O)(=O)N2CCCCC2)cc1NC(=O)c1oc2c(F)cccc2c1C	i	x	x	x
O=C(Nc1ccccc1N1CCOCC1)C1=NN(C2CCS(=O)(=O)C2)C(=O)CC1 (stereo not drawn)	i	x	x	x
CN1Cc2cccn2CC1CNC(=O)c1ccccc1 (stereo not drawn)	28.2µM*	-4.4	-4.2%	-7.6%
O=C(Nc1ccc(-c2ccccc2)cc1)c1ccccc1Cl	i	x	x	x
O=C(NCC1CC1)c1ccc2nnc(-c3cncc(Cl)c3)n2c1	x	13.2	13.2%[87.6 µM]	5.3%[87.6 µM]
Cc1ccc(C2(O)CCN(c3cc(C(F)(F)F)ccn3)CC2)nc1	25.1µM*	1.8	15.4%	9.1%
COc1ccccc1-c1cnc(NC(=O)c2cnccn2)c2c1CCO2	35.5µM*	15.3	30.3%[87.6 µM]	-8.5%[87.6 µM]
CCOCC(=O)N1CCC2(CC1)C(OC)C(=O)N2CC1CC1 (stereo not drawn)	x	1.7	25.8%	4.4%
CC(=O)NCC(=O)N1CCC2(CN[S+](=O)([O-])c3cnccc3O2)C1 (stereo not drawn)	i	0.4	24.0%	-1.1%
CC(C)=CC(=O)Nc1cc(Cl)cc(Cl)c1	i	x	x	x
COc1ccc(-c2ccnc(N[C@H]3CO[C@H]4[C@@H]3OC[C@H]4OCC(N)=O)n2)cc1	31.6µM*	0.6	14.1%[87.6 µM]	0.0%[87.6 µM]
CCN(CC)c1cc(CCC(=O)NCCc2ccccn2)ccn1	u	-0.8	-1.3%	3.8%
Cn1nc(C(=O)Nc2cc(C(F)(F)F)ccc2N2CCOCC2)c2ccccc2c1=O	i	x	x	x
CCC(C)NC(=O)Cc1csc2nc(C)c(-c3cc(C)n(-c4cc(Cl)ccc4C)n3)c(=O)n12 (stereo not drawn)	u	-2.8	19.3%	u
CN(C)CCCNc1nc(-c2ccccc2)nc2ccccc12	i	x	x	x
C=CCOc1c(OC)ccc2c1CN(C1CCCC1)C(=O)CCN2CC(O)COc1ccccc1 (stereo not drawn)	x	-4.0	x	x
O=C(NCc1cccc(Cl)c1)C1CCc2nnc(C3CCN([S+](=O)([O-])c4ccccc4Cl)CC3)n21 (stereo not drawn)	x	1.6	-29.9%	-4.2%
COc1cccc(-c2cccc(C(=O)N3CCN(C(=O)c4ccc(F)cc4)CC3)c2)c1	x	0.8	-25.6%	5.4%[12.5 µM]
O=C(C1CCCN1c1nc2ncccc2o1)N1CCCC1 (stereo not drawn)	39.8µM*	0.6	-13.0%[87.6 µM]	-10.8%[87.6 µM]
